# Measurements from the supplement of paper PMC9023506.
# Structures can show the parent of a compound that is named as a salt.
# Tests used:
# Details in all cases: 10 µM; exposure time: 3 h pre-incubation + 3 h imaging
# [1] = tested on: Danio rerio larvae (5 dpf); experiment: habituation to 1-s acoustic pulses, difference vs DMSO (percentage points (treated minus DMSO)); higher = more of the behaviour than the DMSO vehicle control
# Summary of the method: (§1)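 Five-days-post-fertilisation wild-type zebrafish larvae were held in 96-well ProxiPlates and exposed to each library drug at a final 10 µM, diluted 1000× from DMSO stocks into egg water, with 48 larvae per drug. Exposure lasted 3 h before and 3 h during imaging at 28.5 °C, with images taken every 6 s across a 3-h program of rest, moving coloured lines and acoustic pulses. An ImageJ macro scored movement and upper-half location, and each behaviour score is the treated-group mean minus the vehicle-group mean, expressed in percentage points.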
# [2] = tested on: Danio rerio larvae (5 dpf); experiment: excitability to 1-s acoustic pulses, difference vs DMSO (percentage points (treated minus DMSO)); higher = more of the behaviour than the DMSO vehicle control
# Summary of the method: as §1
# [3] = tested on: Danio rerio larvae (5 dpf); experiment: activity during first hour (no stimuli), difference vs DMSO (percentage points (treated minus DMSO)); higher = more of the behaviour than the DMSO vehicle control
# Summary of the method: as §1
# [4] = tested on: Danio rerio larvae (5 dpf); experiment: optomotor response to red moving lines, difference vs DMSO (percentage points (treated minus DMSO)); higher = more of the behaviour than the DMSO vehicle control
# Summary of the method: as §1
# [5] = tested on: Danio rerio larvae (5 dpf); experiment: optomotor response to blue moving lines, difference vs DMSO (percentage points (treated minus DMSO)); higher = more of the behaviour than the DMSO vehicle control
# Summary of the method: as §1
# [6] = tested on: Danio rerio larvae (5 dpf); experiment: optomotor response to green moving lines, difference vs DMSO (percentage points (treated minus DMSO)); higher = more of the behaviour than the DMSO vehicle control
# Summary of the method: as §1
# [7] = tested on: Danio rerio larvae (5 dpf); experiment: optomotor response to fast red moving lines, difference vs DMSO (percentage points (treated minus DMSO)); higher = more of the behaviour than the DMSO vehicle control
# Summary of the method: as §1
# [8] = tested on: Danio rerio larvae (5 dpf); experiment: startle response to 20-s acoustic pulses, difference vs DMSO (percentage points (treated minus DMSO)); higher = more of the behaviour than the DMSO vehicle control
# Summary of the method: as §1
structure (smiles),measurement,setting,value
CCCN(CCc1cccs1)[C@H]1CCc2c(O)cccc2C1 [Rotigotine hydrochloride],habituation to 1-s acoustic pulses,[1],-12.9
same,excitability to 1-s acoustic pulses,[2],31.3
same,activity during first hour,[3],-26.8
CC(=O)O[C@H]1C(=O)[C@@]2(C)[C@H]([C@H](OC(=O)c3ccccc3)[C@]3(O)C[C@H](OC(=O)[C@H](O)[C@@H](NC(=O)c4ccccc4)c4ccccc4)C(C)=C1C3(C)C)[C@]1(OC(C)=O)CO[C@@H]1C[C@@H]2O [Taxol],excitability to 1-s acoustic pulses,[2],-0.779
same,optomotor response to red moving lines,[4],6.51
same,optomotor response to blue moving lines,[5],-0.599
CCC(=O)O[C@]1(C(=O)SCF)[C@H](C)C[C@H]2[C@@H]3C[C@H](F)C4=CC(=O)C=C[C@]4(C)[C@@]3(F)[C@@H](O)C[C@@]21C [Fluticasone propionate],habituation to 1-s acoustic pulses,[1],3.04
same,activity during first hour,[3],7.17
same,optomotor response to green moving lines,[6],2.35
CS(=O)(=O)CCNCc1ccc(-c2ccc3ncnc(Nc4ccc(OCc5cccc(F)c5)c(Cl)c4)c3c2)o1 [Lapatinib],excitability to 1-s acoustic pulses,[2],14.5
same,activity during first hour,[3],-5.32
same,optomotor response to green moving lines,[6],0.954
same,optomotor response,[7],-0.638
O=C1CCc2cc(OCCCCc3nnnn3C3CCCCC3)ccc2N1 [Cilostazol],activity during first hour,[3],10.3
same,startle response to 20-s acoustic pulses,[8],2.19
CCCCCCCN(CC)CCCC(O)c1ccc(NS(C)(=O)=O)cc1 (configuration not stated) [Ibutilide hemifumarate],excitability to 1-s acoustic pulses,[2],12.9
same,activity during first hour,[3],-4.99
CCCCCOC(=O)Nc1nc(=O)n([C@@H]2O[C@H](C)[C@@H](O)[C@H]2O)cc1F [Capecitabine],habituation to 1-s acoustic pulses,[1],-3.26
same,activity during first hour,[3],6.31
same,optomotor response to green moving lines,[6],1.46
same,optomotor response,[7],5.07
COc1cc2nc(N3CCN(C(=O)c4ccco4)CC3)nc(N)c2cc1OC [Prazosin hydrochloride],habituation to 1-s acoustic pulses,[1],0.4
same,activity during first hour,[3],-3.12
same,startle response to 20-s acoustic pulses,[8],5.19
Nc1nc2c(ncn2COCCO)c(=O)[nH]1 [Acyclovir],excitability to 1-s acoustic pulses,[2],0.524
same,activity during first hour,[3],-2
same,startle response to 20-s acoustic pulses,[8],0.665
